An excerpt weighted towards active compounds, which were near 10% of everything screened.
NPR1 antag: human Npr1 receptor antagonism; hit rate 1.6% among 76,000; HEK293 hNpr1 GloSensor cGMP, ANP-stimulated luminescence; Potency, µM (series often up to 46.3 µM), for inactives: at the top dose activity change, negative = inhibition, most hits filed as inhibitors; AID 1347048; P16066; calls by dose curve; also: nearly all actives have a fitted effect of over 60% in size
Target sequence (P16066 whole entry, looked up): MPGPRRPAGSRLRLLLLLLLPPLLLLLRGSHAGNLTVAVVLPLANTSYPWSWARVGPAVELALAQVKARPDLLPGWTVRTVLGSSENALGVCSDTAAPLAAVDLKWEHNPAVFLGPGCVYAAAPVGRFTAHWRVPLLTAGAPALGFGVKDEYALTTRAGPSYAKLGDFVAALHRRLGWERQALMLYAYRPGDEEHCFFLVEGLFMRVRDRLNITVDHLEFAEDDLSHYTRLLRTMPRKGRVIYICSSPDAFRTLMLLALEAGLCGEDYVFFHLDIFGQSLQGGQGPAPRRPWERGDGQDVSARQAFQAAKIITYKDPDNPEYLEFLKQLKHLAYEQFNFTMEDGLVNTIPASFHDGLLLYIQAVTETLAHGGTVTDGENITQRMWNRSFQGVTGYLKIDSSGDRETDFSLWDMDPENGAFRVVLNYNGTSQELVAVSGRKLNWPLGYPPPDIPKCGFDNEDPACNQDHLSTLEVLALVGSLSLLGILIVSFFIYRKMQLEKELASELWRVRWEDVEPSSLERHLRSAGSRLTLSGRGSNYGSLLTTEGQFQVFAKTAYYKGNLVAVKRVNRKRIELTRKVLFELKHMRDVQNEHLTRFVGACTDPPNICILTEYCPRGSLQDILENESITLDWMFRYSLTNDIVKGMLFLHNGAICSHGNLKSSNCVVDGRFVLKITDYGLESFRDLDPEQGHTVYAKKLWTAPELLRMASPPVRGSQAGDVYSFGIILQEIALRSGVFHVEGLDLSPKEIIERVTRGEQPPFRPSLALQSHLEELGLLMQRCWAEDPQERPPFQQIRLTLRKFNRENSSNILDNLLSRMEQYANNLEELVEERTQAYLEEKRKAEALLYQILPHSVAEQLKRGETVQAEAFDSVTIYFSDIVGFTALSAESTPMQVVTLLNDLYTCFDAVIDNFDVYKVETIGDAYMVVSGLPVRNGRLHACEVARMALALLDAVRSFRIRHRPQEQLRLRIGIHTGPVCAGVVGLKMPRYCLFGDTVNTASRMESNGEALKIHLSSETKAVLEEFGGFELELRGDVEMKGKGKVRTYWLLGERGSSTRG
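Compound pre-incubated 30 min at room temperature on GloSensor-loaded HEK293 cells stably carrying hNpr1 and the pGS-40F cGMP biosensor. Stimulation uses hNppA at 0.1 nM final; luminescence is taken at baseline and 20 min post-agonist.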
HEK cytotox: HEK 293 cell cytotoxicity; Potency, µM (highest dose often 115 µM), inactives show at the highest dose activity change, negative = cytotoxicity, usual class: inhibitors; HEK 293 viability, ATP luminescence (CellTiter-Glo), 48-72 h; hit rate 6.6% among 94,000; also: nearly all actives have a fitted effect of over 60% in size
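qHTS cytotoxicity; HEK 293, 250 cells/well; compound pinned; 48 or 72 hr, 37 degree Celsius, 5% CO2, 95% humidity; CellTiter-Glo, 10 min RT; luminescence (ATP).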
NIH3T3 tox: kills NIH 3T3 cells. NIH 3T3 viability, CellTiter-Glo ATP luminescence, 48-72 h. Potency, µM (highest dose often 96.7 µM), inactives show top-dose activity change, negative = cytotoxicity, actives largely listed as inhibitors. hit rate 4.3% among 94,000; also: nearly all actives have a fitted effect of over 55% in size
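Mouse fibroblast NIH 3T3 cells, 400 per well, received compound via pintool and were incubated for 48 or 72 hr prior to CellTiter-Glo ATP luminescence measurement.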
Luciferase inh: inhibitors of firefly (Photinus pyralis) luciferase; P08659; Potency, µM (top dose mostly 115 µM), most hits filed as inhibitors; hit rate 2.5% among 76,000; purified P. pyralis luciferase, luminescence, biochemical; AID 1347043; also: nearly all actives have a fitted effect of over 65% in size
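Cell-free enzyme assay, 10nM P. pyralis luciferase, luciferin and ATP each at 10uM. Inhibition profiled over a 6-point titration, read as luminescence.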
GPT2 inh: GPT2 alanine aminotransferase inhibition; Q8TD30; Recombinant GPT2, coupled pyruvate oxidase/HRP Amplex Red fluorescence; Potency, µM (highest dose often 57.7 µM), for the others: at the top dose activity change, negative = inhibition, hits mostly inhibitors; hit rate 0.25% among 100,000; also: nearly all actives have a fitted effect of over 60% in size
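Fluorescence of coupled pyruvate oxidase/HRP/Amplex Red system (50uM Amplex, 30 min, dark) reports pyruvate formed by GPT2. Enzyme reaction: 10ng/uL GPT2, 2mM L-alanine, 250uM a-KG, 30 min room temperature, pH 7.5; 50uM AOA control.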
Starred values were filed as active, the others as inactive; i = inactive; ? = inconclusive; nt = not tested or not shown; ! = not confirmed by another sample; [ ] = another dose, or the depositor's remark. Unless noted, calls follow the shape of the dose curve; as a rule, active = well fitted curve in the direction sought with a large enough effect; inconclusive = small, poorly fitted or top-dose-only effect, or another doubt; inactive = no such curve, though single readings can be large; an effect the other way counts as inactive or inconclusive. % is scaled to controls: 0 for no effect and ±100 for the full control effect; potency is read from the fitted curve at half-maximal effect.

SMILES	NPR1 antag	HEK cytotox	NIH3T3 tox	Luciferase inh	GPT2 inh
C=CCCOC(=O)N1C[C@@H](C(=O)OCC)[C@@H]2Oc3cc(OC)ccc3[C@@H]21	nt	-18%	?	nt	nt
CNC(=O)C1CCN(C(=O)c2ccc(-c3cccc(OC)c3)cc2)CC1	nt	?	-10%	nt	-2%
C=CCNC(=O)[C@@H]1Cc2cn(CC3CC3)c3cccc(c23)[C@H](CC(C)C)N1	-16%[70.6 µM]	50µM*	?	i	-16%[88.5 µM]
Cc1ccc(NC(=O)N2CCC3(CC2)C(=O)N(CC(=O)N2CCCC2)CN3c2ccccc2)cc1	-3%	?	?	8.9µM*	-10%
Cc1noc(C)c1S(=O)(=O)N1CCCC(CCc2ccc(F)c(F)c2)C1 (stereo unspecified)	-15%	45µM*	?	i	i
COc1ccc(F)cc1-c1ccc(CN2CCCCC2C(=O)NCc2cccs2)cc1 (stereo unspecified)	nt	?	13µM*	nt	nt
COc1ccc(NC(=O)c2ccc3c(c2)N(C(=O)c2ccc(OC)cc2)CC3)cc1	?	?	?	?	-10%
COc1ccc(CCNC(=O)C2CCCN(Cc3cccc(-c4cccc(C)c4)c3)C2)cc1 (stereo unspecified)	nt	22µM*	?	nt	3%
Cc1ccc(CNC(=O)N2CCCC2c2nc(CCOc3ccc(F)cc3)no2)cc1 (stereo unspecified)	-22%	?	?	i	-16%
O=C1CCC2(C(=O)NCCCN3CCCc4ccccc43)CCCC=C2N1C1CCCC1 (stereo unspecified)	nt	?	?	nt	-5%
O=C(c1nnc(COc2ccc(F)c(F)c2)n1-c1ccccc1)N1CCC[C@@H]1C(c1ccccc1)c1ccccc1	-6%	?	4.5µM*	i	-3%
O=C(NCCc1ccccc1F)c1cn2cc(-c3ccc(C(F)(F)F)cc3)sc2n1	nt	-14%	-27%	nt	i
O=C(C1CCCN1C(=O)c1ccccc1F)N1CCC(N2CCOCC2=O)CC1 (stereo unspecified)	nt	-7%	2%	nt	i
CCOC(=O)N1CC(CN2C(=O)c3c(c(C)nn3-c3ccccc3)C2C2CC2)C1 (stereo unspecified)	nt	35µM*	40µM*	nt	nt
Oc1ccc(C=Cc2cc(O)cc(O)c2)cc1	nt	nt	nt	nt	-27%
CC(C)C(=O)NC1CCN(C(=O)c2ccc(-c3cccs3)cc2)CC1	nt	71µM*	?	nt	i
CN(Cc1cccnc1)c1nc2c(c(=O)[nH]1)CCN(Cc1cccc(F)c1F)CC2	-5%	?	?	i	?
Cc1cc(C(=O)N2CCCC(C(=O)Nc3cccc(-c4cc5ccccc5[nH]4)c3)C2)nn1C (stereo unspecified)	-6%	32µM*	?	?	i
COc1ccc(Cc2nnc3ccc(C(=O)N4CCN(Cc5ccccc5)CC4)cn23)cc1	nt	?	?	nt	i
COc1ccccc1C(O)c1nc(Nc2ccc(C(C)C)cc2)n[nH]1 (stereo unspecified)	-11%[70.6 µM]	100µM*	?	i	-24%[88.5 µM]
O=C(NC1CC1)c1ccc2oc(-c3ccncc3Cl)nc2c1	nt	-35%[172 µM]	-25%[138 µM]	nt	1%[88.5 µM]
O=C(NC1CCCCC1)C1CN(S(=O)(=O)c2ccccc2Cl)CC12CCOCC2 (stereo unspecified)	0%	-20%	?	i	i
Cc1nn2c(c1-c1ccnn1C(C)C)N(C(=O)COc1ccccc1C(N)=O)CCC2	14%[70.6 µM]	0%[172 µM]	28µM*	i	-8%[88.5 µM]
COc1cc(F)ccc1-c1cnc2n[nH]c(-c3ccccc3)c2n1	-16%[70.6 µM]	?	?	i	-29%[88.5 µM]
COc1cc(C(=O)N2CCN(c3cc(-c4ccc(Cl)cc4)[nH]n3)CC2)cc(OC)c1OC	?	?	25µM*	i	i
SMILES	NPR1 antag	HEK cytotox	NIH3T3 tox	Luciferase inh	GPT2 inh
CC#CCn1cc2c3c(cccc31)[C@H](CC(C)C)N[C@H](C(=O)NCc1ccco1)C2	-10%[70.6 µM]	?	89µM*	i	?
CCc1nn(-c2ccc(OC)cc2)c(Oc2ccccc2F)c1CCC(=O)N(CC)CC	-16%	?	45µM*	i	i
COc1ccc(-c2noc(-c3cccn3CC(=O)N3CCC(C)CC3)n2)cc1F	-18%	-20%	?	11µM*	-7%
COc1ccc(F)cc1-c1ccc(CN2CCC(NC(=O)c3ccc(C)cc3)C2)cc1 (stereo unspecified)	nt	28µM*	40µM*	nt	nt
O=C(O)COc1ccc(-c2nccc3c2C(=O)N(Cc2c[nH]c4ccccc24)CC(COc2ccc(F)cc2F)O3)cc1 (stereo unspecified)	3%	i	?	45µM*	i
Cc1ccc(C(=O)N2CCc3nc(-c4ccc(Cl)cc4)nc(-c4ccccc4)c3C2)cc1	0%	50µM*!	?	?	i
CC(C)N[C@H]1C[C@@H](Cc2cc(-c3ccccc3)on2)C1(C)C	4%[70.6 µM]	63µM*	63µM*	?	-3%[88.5 µM]
COc1ccc(C(=O)N2CCOCC3(CN(Cc4cc(F)ccc4F)C3)C2)cc1OC	9%[70.6 µM]	112µM*	?	i	-7%[88.5 µM]
CCN1C(=O)CCc2cc(NC(=O)c3ccc(F)cc3)ccc21	2%	40µM*	?	?	i
COc1ccc(CC(=O)N2C[C@@H]3CCCN4CCC[C@@H]([C@H]34)[C@H]2CCCC(=O)NCC2CC2)cc1	nt	-36%	-31%	nt	i
Cn1nc(C(=O)N2CCN(c3cc(-c4ccccc4)[nH]n3)CC2)c2ccccc21	6%	?	?	i	i
CC(=O)NC1CCN(C(=O)c2ccc(-c3ncccc3C#N)cc2)CC1	nt	-23%	-28%	nt	5%
Cc1ccc(-n2c(C3CCN(C(=O)Cc4ccc(Cl)cc4)CC3)n[nH]c2=O)cc1	0%	-1%	45µM*	i	0%
CCCNC(=O)Cc1ccc(N(Cc2ccccc2)C(=O)c2ccco2)cc1	-1%	?	?	i	i
CN(C)c1ccc(C(=O)N2CCN(C(=O)c3ccc(N(C)C)cc3)[C@H](C(=O)N[C@H](Cc3c[nH]c4ccccc34)C(N)=O)C2)cc1	0%	-10%	-22%	i	i
OC1CC(c2cc(NCCSC3CCCCC3)ncn2)C1 (stereo unspecified)	13µM*	?	?	?	1%
O=C(O)Cn1ccc2cc(OCC3CCN(C(=O)CCC(F)(F)F)CC3)cnc21	-9%[70.6 µM]	-11%[172 µM]	89µM*	i	?
CCN1c2cc(C(=O)Nc3cccc(Cl)c3)ccc2C(=O)N2CCCCC21 (stereo unspecified)	3%	32µM*	?	i	i
COc1ccccc1-c1ccc(CN2CCCCC2C(=O)NC(C)C)cc1 (stereo unspecified)	nt	79µM*	?	nt	nt
